Reference: PubChem BioAssay (EPA / NIEHS)
Several values for one entry are separate records, joined by “and”; a condition that tells them apart may be missing. Equal entries are not always repeated. Where a structure was tested more than once in an assay, its records may differ in their call. Activity calls are given as the source filed them. How the source made its calls: active means hit-call score of the fitted dose curve at least 0.9, where 1 is the maximum; inactive means score below 0.9.

Biological target: Cytochrome P450 2C18 (Homo sapiens) (UniProt P33260)
Test: NVS_ADME_hCYP2C18: NovaScreen (NVS) CYP450-related Enzyme Activity (ADME) Assay for human CYP2C18 (AID 2283103)
Procedure: NVS_ADME_hCYP2C18 is a biochemical, single-readout assay that uses extracted gene-proteins in a cell-free assay. Measurements were taken 0.5 hour after chemical dosing in a 96-well plate.NVS_ADME_hCYP2C18 is one of one assay component(s) measured or calculated from the NVS_ADME_hCYP2C18 assay. It is designed to make measurements of enzyme activity, a form of enzyme reporter, as detected with fluorescence intensity signals by Fluorescence technology.Data from the assay component NVS_ADME_hCYP2C18 was analyzed into 1 assay endpoint. This assay endpoint, NVS_ADME_hCYP2C18, was analyzed in the positive analysis fitting direction relative to Acetonitrile as the negative control and baseline of activity. Using a type of enzyme reporter, loss-of-signal activity can be used to understand changes in the enzymatic activity as they relate to the gene CYP2C18. Furthermore, this assay endpoint can be referred to as a primary readout, because this assay has produced multiple assay endpoints where this one serves a enzymatic activity function. To generalize the intended target to other relatable targets, this assay endpoint is annotated to the cyp intended target family, where the subfamily is xenobiotic metabolism.
Binding assays used specific radioligands (tritiated, iodinated) with non-radioactive competitive displacement ligands in agonist or antagonist protocols (as indicated) and various reference compounds and inhibitors to titrate specific binding to receptors and transporters. Most enzyme assays (CYPs, kinases, phosphatases, proteases, HDACs) used recombinant protein and specific substrates (fluorescence mostly, some colorimetric and radioactive) and inhibitors, followed by a biochemical separation of substrate and product. All assays for the biochemical HTS were initially run in duplicate at a single concentration (10 uM for CYP450 assays and 25 uM for all others). Assay-chemical combinations meeting a pre-defined threshold (e.g., 30% inhibition and other criteria defined below) were then run in singleton concentration-response format with maximum concentration of 20 uM for CYPs and 50 uM for all others. Each assay was run with positive and negative controls, and concurrent controls on every plate. The follow-up (secondary) screen tested active chemical-pairs in concentration series, as well as a few additional assays not tested in the primary screen, some selected negative inactives, and several cases re-run in the concentration series for confirmatory purposes.

Sequence of Cytochrome P450 2C18 (Homo sapiens) (P33260 whole entry, looked up): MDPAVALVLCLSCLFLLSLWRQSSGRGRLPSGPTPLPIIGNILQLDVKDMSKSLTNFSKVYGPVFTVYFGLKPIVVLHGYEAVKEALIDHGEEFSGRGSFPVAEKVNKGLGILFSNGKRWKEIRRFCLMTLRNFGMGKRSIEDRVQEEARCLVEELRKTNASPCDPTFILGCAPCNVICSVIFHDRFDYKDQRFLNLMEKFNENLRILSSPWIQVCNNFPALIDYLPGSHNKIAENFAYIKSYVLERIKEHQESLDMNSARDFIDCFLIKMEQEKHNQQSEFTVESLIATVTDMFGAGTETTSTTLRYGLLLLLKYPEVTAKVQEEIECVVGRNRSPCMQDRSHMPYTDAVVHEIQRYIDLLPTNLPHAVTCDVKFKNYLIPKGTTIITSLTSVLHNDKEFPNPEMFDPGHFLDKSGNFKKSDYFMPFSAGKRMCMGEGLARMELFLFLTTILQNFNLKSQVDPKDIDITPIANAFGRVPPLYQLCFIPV

Row | Compound | AC50 | outcome
1 | CCCCOCCOCCOCc1cc2c(cc1CCC)OCO2 | 4.47 µM (active) | 
2 | S=C([S-])NCCNC(=S)[S-].[Mn+2] | 10 µM (active) | 
3 | C#C[C@]1(O)CC[C@H]2[C@@H]3CCc4cc(O)ccc4[C@H]3CC[C@@]21C | 1.46 µM (active) and 1.72 µM (active) | inactive
4 | CCCCCOC(=O)COc1cc(N2C(=O)C3=C(CCCC3)C2=O)c(F)cc1Cl |  | inactive
5 | CC(=O)O[C@]1(C(C)=O)CC[C@H]2[C@@H]3C=C(Cl)C4=CC(=O)[C@@H]5C[C@@H]5[C@]4(C)[C@H]3CC[C@@]21C | 6.86 µM (active) | inactive
6 | S=C(S)NCCNC(=S)S.[Mn+2].[S-]C([S-])=NCCN=C([S-])[S-].[Zn+2] |  | inactive
7 | CCCCC(CC)COC(=O)c1ccccc1C(=O)O (stereo unspecified) |  | inactive
8 | CSC(=O)c1cccc2nnsc12 | 3.8 µM (active) | 
9 | Cc1nn(C)c(Oc2ccccc2)c1C=NOCc1ccc(C(=O)OC(C)(C)C)cc1 |  | inactive
10 | CC(C)[C@@H](C(=O)O[C@@H](C#N)c1cccc(Oc2ccccc2)c1)c1ccc(Cl)cc1 |  | inactive
11 | CC(=O)[C@H]1CC[C@H]2[C@@H]3CCC4=CC(=O)CC[C@]4(C)[C@H]3CC[C@]12C | 7.03 µM (active) and 2.27 µM (active) | inactive
12 | C#CCOC(=O)[C@@H](C)Oc1ccc(Oc2ncc(Cl)cc2F)cc1 | 2.13 µM (active) | 
13 | C=CCOC(Cn1ccnc1)c1ccc(Cl)cc1Cl (stereo unspecified) | 0.427 µM (active) | 
14 | CC(C)(c1ccc(O)cc1)c1ccc(O)cc1 | 6.12 µM (active) and 7.43 µM (active) | 
15 | N#CSCSc1nc2ccccc2s1 | 2.72 µM (active) | 
16 | O=c1c(-c2ccc(O)cc2)coc2cc(O)cc(O)c12 |  | inactive
17 | CCN(CC)CCOc1ccc(C(=C(Cl)c2ccccc2)c2ccccc2)cc1 | 11.4 µM (active) and 4.62 µM (active) | 
18 | C[C@]12CC[C@@H]3c4ccc(O)cc4CC[C@H]3[C@@H]1CC[C@@H]2O | 9.57 µM (active) | 
19 | COC(=O)CSc1cc(N=c2sc(=O)n3n2CCCC3)c(F)cc1Cl |  | inactive
20 | CCOC(=O)NCCOc1ccc(Oc2ccccc2)cc1 | 4.5 µM (active) | 
21 | Oc1ccc(C(c2ccc(O)cc2)C(Cl)(Cl)Cl)cc1 | 0.668 µM (active) | 
22 | CCCCC(CC)CN1C(=O)C2C3C=CC(C3)C2C1=O (stereo unspecified) | 4.81 µM (active) | 
23 | CC(C)(C)[C@@H](O)[C@@H](Cc1ccc(Cl)cc1)n1cncn1 | 5.35 µM (active) | 
